Among the data in PubChem BioAssay (NCATS) are Potency and outcome values, retold here.

Records with an inconclusive call do not appear. Active and inactive are the calls of the source. The call rests on the fitted dose curve; in most records, active means well fitted curve in the direction sought with a large enough effect; inconclusive means small, poorly fitted or top-dose-only effect, or another doubt; inactive means no such curve, though single readings can be large; an effect the other way counts as inactive or inconclusive. Numbered stars: 1 amine (or outer) side, 2 acyl side, 3 side chain; on linkers, the order of the positions; unused ones are H or OH. Bridge positions count the residues as written; N and C are the ends. Square brackets hold non-standard residues; d marks the D form. Peptide text beside a SMILES is read from it. ξ: configuration not given here. Phe(3R-OH) = O=C([C@@H](N[*:1])[C@H](O[*:3])c1ccccc1)[*:2]; NMeTrp(4-OMe) = CN[C@@H](Cc1c[nH]c2cccc(OC)c12)C(=O)O; ξThr(3R)(O-yl) = C[C@@H](O[*:3])C(N[*:1])C(=O)[*:2]; NMeThr(3ξ) = CN[C@H](C(=O)O)C(C)O; NMeL = CN[C@@H](CC(C)C)C(=O)O; NMeV = CN[C@H](C(=O)O)C(C)C; ξIle = CC[C@H](C)C(N)C(=O)O; ξV = CC(C)C(N)C(=O)O

The subject of test [1] is Zika virus NS2B-NS3 protease (linked construct). Briefly: Primary screen NINDS Rhodamine qHTS for Zika virus inhibitors (AID 1347160). Further: nearly all actives have a fitted effect of over 55% in size. Further: potency means the concentration at half of the fitted maximal effect. A digest of the protocol:
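Purified linked NS2B-NS3 protease (NS2B hydrophilic domain joined to NS3 protease by flexible linker), 25 nM in 10 mM Tris-HCl pH 8.0, 0.01% Tween 20. Compounds titrated, 15 min preincubation at room temperature; 1.5 microM Rhodamine110 substrate, FITC fluorescence change over 15 min.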

Test [2] is described as follows: OV-KATE Cancer Cell Toxicity qHTS against the NCATS CANVASS Library (AID 1347345). Further: potency means the concentration at half of the fitted maximal effect. A digest of the protocol:
(§1)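 Following a 4 h pre-incubation of 1000 seeded cells, compounds were pinned in an 11-pnt dilution series and left for 72 h; viability then came from CellTiter-Glo.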
(In general: qHTS replaces the single test concentration by a dilution series.)

Test [3] can be described thus: HPAF-II Cancer Cell Toxicity qHTS against the NCATS CANVASS Library (AID 1347346). Further: nearly all actives have a fitted effect of over 55% in size. Further: potency means the concentration at half of the fitted maximal effect. The essentials: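 Cytotoxicity in HPAF-II pancreatic cancer cells: 72 h treatment across 11 concentrations, ATP-based CellTiter-Glo luminescence endpoint.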
Test [4] can be described thus: UWB1.289 Cancer Cell Toxicity qHTS against the NCATS CANVASS Library (AID 1347347). Further: nearly all actives have a fitted effect of over 60% in size. Further: potency means the concentration at half of the fitted maximal effect. The essentials:
as §1

Test [5] is described as follows: Panc-1005 Cancer Cell Toxicity qHTS against the NCATS CANVASS Library (AID 1347349). Further: nearly all actives have a fitted effect of over 60% in size. Further: potency means the concentration at half of the fitted maximal effect. The essentials: as §1
Test [6] is described as follows: HPAF-II 24hr Apoptosis Induction qHTS against the NCATS CANVASS Library (AID 1347356). A digest of the protocol: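 Apoptosis induction in HPAF-II pancreatic cancer cells is measured as caspase-3/7 luminescence after a 24-hour exposure to compounds.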
A short description of test [7]: HPAF-II 12hr Apoptosis Induction qHTS against the NCATS CANVASS Library (AID 1347358). A digest of the protocol: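 Apoptosis in HPAF-II pancreatic cancer cells is scored as caspase 3/7 luminescence following a 12-hour exposure to an 11-point compound series.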
Test [8] is described as follows: HEK293 24hr Apoptosis Induction qHTS against the NCATS CANVASS Library (AID 1347359). A digest of the protocol: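 Caspase-3/7 activation measured as luminescence from the DEVD-based Caspase-Glo reagent, 15 min at room temperature, following 24-hour compound treatment of HEK293 cells.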
The nature of test [9]: HPAF-II 18hr Apoptosis Induction qHTS against the NCATS CANVASS Library (AID 1347360). The essentials: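 Caspase-3/7 activation was measured with luminescent Caspase-Glo 3/7 reagent (15 min, RT) in HPAF-II cancer cells (500 cells/well). Before detection, cells had been treated for 18 h at 37 C with compounds (11 points).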
A short description of test [10]: HEK293 12hr Apoptosis Induction qHTS against the NCATS CANVASS Library (AID 1347361). A digest of the protocol:
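HEK293 cells (500/well, DMEM + 10% FBS) were exposed to natural products across an 11-point series for 12 hours at 37 degrees C. Caspase-3/7 activity was then measured with DEVD luciferase luminescence after 15 min at room temperature.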

Test [11] concerns NAD(P)H diaphorase (Clostridium kluyveri). Briefly: Diaphorse counterscreen qHTS: Assay Interference Panel against the NCATS CANVASS Library (AID 1347362). The essentials:
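Counterscreen for coupling-enzyme interference: resorufin fluorescence from resazurin/NADH turnover, read after 5 min at room temperature. Compounds were tested over an 11-point series after 15 min dark preincubation with diaphorase in PBS-Tween.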
(In general: Counterscreens check selectivity or assay interference.)

In test [12] the target is Luciferin 4-monooxygenase (Photinus pyralis) (UniProt P08659). As to the kind of experiment: Firefly luciferase counterscreen qHTS: Assay Interference Panel against the NCATS CANVASS Library (AID 1347363). Further: series mostly up to about 57 µM. The essentials:
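Luminescence inhibition readout: compounds (11-point qHTS) sat 15 min at room temperature with substrate mix (0.013 mM luciferin and ATP), then firefly luciferase was added and signal read 5 min later.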

A short description of test [13]: qHTS for ATAD5 Agonist screened against the NCATS CANVASS Library (AID 1347367).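 Further: luciferase reporter driven by ATAD5 which rises upon DNA damage.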 The essentials: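 Genotoxicity via ATAD5-luciferase luminescence after 16 h compound exposure (11-point series) at 37C in HEK293T-ATAD5 cells. CellTiter-Fluor viability read precedes the luminescence read; MMS serves as positive control.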
The nature of test [14]: qHTS for ATAD5 Antagonist screened against the NCATS CANVASS Library (AID 1347370). Further: nearly all actives have a fitted effect of over 65% in size. Further: potency means the concentration at half of the fitted maximal effect. The essentials:
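HEK293T cells with a stably integrated ATAD5-controlled luciferase reporter were exposed to compounds (11-pt) alongside 10 uM 5-fluorouridine as ATAD5 stabilizer for 16hr at 37C. Viability was read by CellTiter-Fluor fluorescence, then ATAD5 by luminescence.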

Test [15] can be described thus: J3T Cancer Cell Toxicity qHTS against the NCATS CANVASS Library (AID 1347371). Further: potency means the concentration at half of the fitted maximal effect. A digest of the protocol:
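Viability of the J3T glioma line from dog is scored by ATP luminescence after a 72 hr incubation with natural products.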

The target in test [16] is Nuclear receptor subfamily 1 group I member 3 (Homo sapiens) (UniProt Q14994). As to the kind of experiment: qHTS for Constitutive Androstane Receptor (CAR) Agonist screened against the NCATS CANVASS Library (AID 1347373).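 Further: every well also contained 1.5 µM PK11195 alongside the test compound.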 The essentials:
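CAR agonism is scored as CYP2B6-promoter luciferase induction in a double-stable transfected HepG2 line, where 1.5uM PK11195 is included in each well. Compounds were tested over a 24hr exposure.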

Test [17] is described as follows: qHTS for Hypoxia signaling pathway (HIF-1) agonists against the NCATS CANVASS Library (AID 1347375). The essentials:
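Inducers of HIF-1 signaling were detected in ME-180 cells bearing an HRE-driven beta-lactamase reporter after 17 h compound exposure. Activity came from CCF4-AM FRET emission ratio (460/530 nm) in qHTS format.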

Test [18] is described as follows: qHTS for Inflammasome Signaling Inhibitors: IL-1-beta AlphaLISA screen against the NCATS CANVASS Library (AID 1347379).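 Further: human THP-1 cells primed with LPS then triggered with ATP.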 The essentials: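 Human THP-1 cells were pretreated 1 hr at 37 °C with compounds (up to 57.5 uM final), then stimulated with LPS (250 ng/mL final) and ATP (1.25 mM final). Secreted IL-1B was read by AlphaLISA after 16 hr.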
Test [19] in a line: Inflammasome Signaling qHTS Counterscreen: IL-1-beta AlphaLISA counterscreen against the NCATS CANVASS Library (AID 1347381).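 Further: cell-free check with purified IL-1β in medium and no THP-1 cells; series mostly up to about 57 µM.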 A digest of the protocol:
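To flag interference with the AlphaLISA read-out, a known amount of purified IL-1-beta (4 pg) replaced cell supernatant. Detection used anti-IL-1-beta acceptor beads, biotinylated antibody and streptavidin donor beads at room temperature.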

The nature of test [20]: 10-beta competent E. coli microbial cell viability qHTS against the NCATS CANVASS Library (AID 1347376). Further: series mostly up to about 46 µM. A digest of the protocol: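 Cytotoxicity toward competent E. coli is scored from cellular ATP content via BacTiter-Glo luminescence following overnight compound exposure at 37C, 5% CO2.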

Sequence of Luciferin 4-monooxygenase (Photinus pyralis) (P08659 whole entry, looked up): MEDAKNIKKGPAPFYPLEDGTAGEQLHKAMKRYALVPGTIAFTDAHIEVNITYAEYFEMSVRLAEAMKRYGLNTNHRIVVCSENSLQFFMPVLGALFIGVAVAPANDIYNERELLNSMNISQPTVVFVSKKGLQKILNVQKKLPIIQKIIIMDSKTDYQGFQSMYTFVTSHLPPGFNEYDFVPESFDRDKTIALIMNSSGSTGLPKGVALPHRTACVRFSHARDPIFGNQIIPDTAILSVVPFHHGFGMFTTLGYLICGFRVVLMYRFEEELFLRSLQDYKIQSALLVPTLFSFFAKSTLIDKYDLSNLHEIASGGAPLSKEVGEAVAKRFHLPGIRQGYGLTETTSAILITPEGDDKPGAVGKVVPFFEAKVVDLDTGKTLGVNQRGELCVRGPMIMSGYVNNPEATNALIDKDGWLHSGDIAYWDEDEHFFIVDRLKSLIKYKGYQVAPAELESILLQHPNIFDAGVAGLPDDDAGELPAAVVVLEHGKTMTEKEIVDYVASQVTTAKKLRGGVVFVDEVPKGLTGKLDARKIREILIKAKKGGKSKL
Sequence of Nuclear receptor subfamily 1 group I member 3 (Homo sapiens) (Q14994 whole entry, looked up): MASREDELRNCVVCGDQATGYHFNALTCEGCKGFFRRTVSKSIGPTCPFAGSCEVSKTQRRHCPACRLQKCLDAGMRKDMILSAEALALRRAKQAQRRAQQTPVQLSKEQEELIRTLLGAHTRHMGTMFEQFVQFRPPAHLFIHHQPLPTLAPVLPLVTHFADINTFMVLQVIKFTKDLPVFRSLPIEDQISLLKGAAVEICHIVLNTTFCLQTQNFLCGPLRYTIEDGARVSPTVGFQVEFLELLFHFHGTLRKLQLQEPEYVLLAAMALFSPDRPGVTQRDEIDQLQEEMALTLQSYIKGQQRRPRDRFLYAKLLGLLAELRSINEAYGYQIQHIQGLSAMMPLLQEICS

Consider `CC[C@H](C)C(NC(=O)[C@@H](NC)C(C)C)C(=O)NC1C(=O)N(C)[C@@H](C(C)O)C(=O)N[C@@H](C(C)C)C(=O)N(C)[C@@H](CC(C)C)C(=O)NC(C(C)C)C(=O)N(C)[C@@H](C(C)C)C(=O)N(C)[C@@H](Cc2c[nH]c3cccc(OC)c23)C(=O)N[C@@H](C(C)C)C(=O)N[C@@H]([C@H](O)c2ccccc2)C(=O)N[C@@H](C(C)C)C(=O)O[C@@H]1C` (stereo partly drawn) (H-[NMeV][ξIle][ξThr(3R)(O-yl)][NMeThr(3ξ)]V[NMeL][ξV][NMeV][NMeTrp(4-OMe)]V[Phe(3R-OH)]V; ester 3-C), for which the Potency result in test [1], in [2], in test [4], in [5], in test [7] and in test [8] was “inactive” each time. The Potency entry in test [9], in test [10], in test [11], in test [12], in test [13] and in [14] was “inactive” in each case. Also, the Potency entry in [15], in [17] and in test [18] was “inactive” each time. In addition, the Potency in [3] was 11.9 µM (active). Besides, the result in test [6], in test [16] and in test [19] was inactive.
Turning to `COc1cc(/C=C2/C(=O)N(c3ccc(O)cc3C(=O)O)[C@H](c3ccc(O)c(OC)c3)C2C(=O)Nc2ccc(O)cc2C(=O)O)ccc1O` (some centres undefined), the Potency in test [1] is 6.97 µM (active). Further, the Potency result in [2], in test [3], in test [4], in [5], in test [7] and in test [8] was “inactive” in each case. For the same molecule, the Potency entry in test [9], in test [10], in test [11], in test [12], in [13] and in test [14] was “inactive” throughout. Moreover, the Potency entry in [15], in [17] and in test [18] was “inactive” each time. For the same molecule, the result in test [6], in test [16], in [20] and in test [19] was inactive.
Regarding `C/C=C/C=C/C1(O)C2C=C3C(=O)CC45C(=O)C(O)=C(C)C(=O)C4C1C1(C(=O)C(O)=C(C)C(=O)C351)C2C` (centres undefined), the Potency in test [1] was 39.2 µM (active). Further, the Potency result in test [2], in test [3], in [4], in [5], in test [7] and in [8] was “inactive” in each case. Also, the Potency entry in [9], in test [10], in test [11], in test [12], in test [13] and in test [14] was “inactive” each time. For the same molecule, the Potency result in [15], in test [17] and in test [18] was “inactive” throughout. Further, the molecule was classed as inactive in test [6], in [16], in [20] and in test [19].
In the case of `C=C1C[C@@]23C=CC(=O)[C@@](C)(CCC(=O)Nc4c(O)ccc(C(=O)O)c4O)C2C[C@@H]1CC3` (some centres undefined), in test [1], the Potency was 27.7 µM (active). Moreover, the Potency result in test [2], in test [3], in test [4], in test [5], in [7] and in test [8] was “inactive” in each case. In addition, the Potency result in test [9], in test [10], in test [11], in [12], in [13] and in test [14] was “inactive” each time. Further, the Potency entry in test [15], in test [17] and in test [18] was “inactive” in each case. The call in [6], in test [16], in [20] and in test [19] was inactive.
For the molecule `C/C(=C\[C@H](C)C(=O)CCCC1CC(=O)NC(=O)C1)[C@@H]1OC(=O)/C=C/CC/C=C/C[C@@H](O)[C@@H]1C`, the Potency is 17.5 µM (active) in test [1]; 2.11 µM (active) in test [2]; 1.49 µM (active) in [3]; 2.11 µM (active) in [4]; 1.88 µM (active) in test [5]; 2.34 µM (active) in [14]. In addition, the Potency was 2.64 µM (active) in [15] and 9.68 µM (active) in test [18]. The outcome in [6], in test [16], in [20] and in [19] was inactive. Also, the Potency entry in test [7], in test [8], in test [9], in test [10], in [11] and in [12] was “inactive” each time. For the same molecule, the Potency result in test [13] and in [17] was “inactive” each time.
